Results: the GenesisPotency data set
Hit rate of the full screen: of about 500 compounds, about 40 (8%) were called active.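 Rule for the calls: active = mean IC50 below 20 µM in each of the two panels, so potent in both; inactive = the rest.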 Not all results are given here.

The compounds below were run against T1, Neuropilin-1, Homo sapiens (UniProt O14786) (assay: NRP-1 b1b2 CendR peptide binding inhibitors, dose response, biochemical, FP and AlphaScreen panel (AID 651650)).
T1 sequence (whole entry): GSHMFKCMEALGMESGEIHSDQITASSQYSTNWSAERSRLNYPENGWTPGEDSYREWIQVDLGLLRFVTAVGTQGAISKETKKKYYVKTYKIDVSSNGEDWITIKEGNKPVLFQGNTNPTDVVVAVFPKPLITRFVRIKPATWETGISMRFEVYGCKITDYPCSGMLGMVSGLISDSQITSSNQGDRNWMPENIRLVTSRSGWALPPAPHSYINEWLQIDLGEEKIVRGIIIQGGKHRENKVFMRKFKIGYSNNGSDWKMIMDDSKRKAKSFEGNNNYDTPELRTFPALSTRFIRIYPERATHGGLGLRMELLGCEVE
With Cn1c(=O)c2[nH]c(COc3ccccc3)nc2n(C)c1=O the outcome was “inactive”.
